# Test results published in the supplement of paper PMC12819154, “High-throughput peptide-centric local stability assay extends protein–ligand identification to membrane proteins, tissues and bacteria” (Nature Structural & Molecular Biology, 2025).
# Compound: Nc1ncnc2c1ncn2[C@@H]1O[C@H](COP(=O)(O)OP(=O)(O)OP(=O)(O)O)[C@@H](O)[C@H]1O [adenosine 5'-triphosphate]
# Experiment: log2 fold change of tryptic peptide abundance, ligand vs vehicle (limited proteolysis) (log2 ratio); higher = more trypsin-susceptible (destabilized)
# Conditions: ligand concentration: 5 mM; sample: E. coli desalted lysate; replicate design: treated before aliquoting
# Method: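 HT-PELSA: desalted E. coli K-12 BW25113 lysate (with 12 mM MgCl2) incubated with 5 mM ATP (pH 7) or water for 30 min at 25 C, then a 4 min trypsin pulse at 22 C. Peptides were quantified by DIA-MS (4 replicates). Value is the peptide log2 fold change (treated/control); negative = stabilized. Scale: negative = ligand-stabilized region.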
# 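Further: lysate desalted by size exclusion to strip endogenous ATP, peptide intensities built from DIA-NN precursor signals, and peptides missing any value discarded before comparison.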
# Sequence of UniProt P33030 (P33030 whole entry): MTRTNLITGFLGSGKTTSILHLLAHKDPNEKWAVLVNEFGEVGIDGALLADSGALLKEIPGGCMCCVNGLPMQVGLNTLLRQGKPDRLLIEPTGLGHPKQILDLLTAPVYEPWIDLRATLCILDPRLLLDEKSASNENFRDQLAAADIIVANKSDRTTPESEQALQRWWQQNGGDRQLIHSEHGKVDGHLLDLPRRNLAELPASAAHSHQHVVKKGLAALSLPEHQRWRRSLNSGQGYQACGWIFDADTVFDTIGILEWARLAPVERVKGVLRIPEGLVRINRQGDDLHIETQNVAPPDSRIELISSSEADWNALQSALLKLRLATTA
# Sequence of UniProt P17169 (P17169 whole entry): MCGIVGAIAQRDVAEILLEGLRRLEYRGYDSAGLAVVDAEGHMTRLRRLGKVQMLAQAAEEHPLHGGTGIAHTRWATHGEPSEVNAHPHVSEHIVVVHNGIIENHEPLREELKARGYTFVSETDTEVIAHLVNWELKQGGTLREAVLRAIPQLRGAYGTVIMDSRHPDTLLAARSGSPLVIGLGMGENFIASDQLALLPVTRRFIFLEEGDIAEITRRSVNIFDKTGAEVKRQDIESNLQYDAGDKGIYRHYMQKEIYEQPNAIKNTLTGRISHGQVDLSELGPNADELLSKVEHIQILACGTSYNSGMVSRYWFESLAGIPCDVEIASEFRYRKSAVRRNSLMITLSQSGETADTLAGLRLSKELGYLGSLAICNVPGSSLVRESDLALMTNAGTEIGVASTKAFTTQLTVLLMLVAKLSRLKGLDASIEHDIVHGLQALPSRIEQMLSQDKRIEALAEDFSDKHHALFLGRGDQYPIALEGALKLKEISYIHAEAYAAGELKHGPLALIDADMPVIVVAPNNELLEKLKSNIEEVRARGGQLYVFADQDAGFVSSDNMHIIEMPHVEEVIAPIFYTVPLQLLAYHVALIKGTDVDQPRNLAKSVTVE
# Sequence of UniProt P37759 (P37759 whole entry): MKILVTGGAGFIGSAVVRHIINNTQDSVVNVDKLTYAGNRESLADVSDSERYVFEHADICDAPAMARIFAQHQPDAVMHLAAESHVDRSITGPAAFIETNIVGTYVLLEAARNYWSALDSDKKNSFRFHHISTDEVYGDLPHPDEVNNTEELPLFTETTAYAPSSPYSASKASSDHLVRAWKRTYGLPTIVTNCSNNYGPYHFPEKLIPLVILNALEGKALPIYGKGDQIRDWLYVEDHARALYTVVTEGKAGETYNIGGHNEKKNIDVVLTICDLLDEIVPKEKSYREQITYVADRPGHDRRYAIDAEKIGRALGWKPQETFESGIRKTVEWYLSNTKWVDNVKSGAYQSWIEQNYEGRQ
# Sequence of UniProt P27848 (P27848 whole entry): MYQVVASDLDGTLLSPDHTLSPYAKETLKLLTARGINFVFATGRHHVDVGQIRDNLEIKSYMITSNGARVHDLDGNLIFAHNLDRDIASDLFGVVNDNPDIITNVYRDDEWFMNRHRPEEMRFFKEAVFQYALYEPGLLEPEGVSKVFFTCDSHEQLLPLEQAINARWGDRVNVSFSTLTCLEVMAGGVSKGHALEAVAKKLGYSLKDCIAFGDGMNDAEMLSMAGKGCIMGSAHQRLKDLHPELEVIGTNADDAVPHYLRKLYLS
# Sequence of UniProt P22525 (P22525 whole entry): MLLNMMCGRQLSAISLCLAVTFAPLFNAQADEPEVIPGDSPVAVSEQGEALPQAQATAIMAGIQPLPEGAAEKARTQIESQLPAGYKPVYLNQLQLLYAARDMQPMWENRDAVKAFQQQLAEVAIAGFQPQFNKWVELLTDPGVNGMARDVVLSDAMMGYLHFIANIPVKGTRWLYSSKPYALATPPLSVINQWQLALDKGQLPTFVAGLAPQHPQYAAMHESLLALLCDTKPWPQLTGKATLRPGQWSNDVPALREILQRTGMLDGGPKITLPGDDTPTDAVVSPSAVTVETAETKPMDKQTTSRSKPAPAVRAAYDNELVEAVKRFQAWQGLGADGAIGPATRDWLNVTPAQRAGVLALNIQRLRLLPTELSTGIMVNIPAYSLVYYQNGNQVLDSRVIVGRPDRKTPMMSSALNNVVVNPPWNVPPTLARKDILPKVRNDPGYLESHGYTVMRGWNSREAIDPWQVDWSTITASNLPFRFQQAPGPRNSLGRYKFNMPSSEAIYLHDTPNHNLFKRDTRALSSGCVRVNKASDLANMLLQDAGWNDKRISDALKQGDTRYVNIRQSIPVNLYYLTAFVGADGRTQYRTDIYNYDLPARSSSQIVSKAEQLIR
# Sequence of UniProt P55135 (P55135 whole entry): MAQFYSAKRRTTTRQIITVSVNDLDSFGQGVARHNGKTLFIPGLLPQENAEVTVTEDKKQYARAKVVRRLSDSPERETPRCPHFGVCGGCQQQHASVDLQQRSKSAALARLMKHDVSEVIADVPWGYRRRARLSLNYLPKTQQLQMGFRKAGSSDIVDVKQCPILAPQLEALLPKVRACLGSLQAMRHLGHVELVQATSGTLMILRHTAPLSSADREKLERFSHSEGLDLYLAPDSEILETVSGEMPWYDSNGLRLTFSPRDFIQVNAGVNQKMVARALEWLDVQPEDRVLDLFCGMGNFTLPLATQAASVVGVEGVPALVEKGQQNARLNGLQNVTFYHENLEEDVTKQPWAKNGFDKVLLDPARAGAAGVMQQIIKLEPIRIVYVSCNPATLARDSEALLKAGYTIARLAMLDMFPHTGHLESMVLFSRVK
# Sequence of UniProt P36672 (P36672 whole entry): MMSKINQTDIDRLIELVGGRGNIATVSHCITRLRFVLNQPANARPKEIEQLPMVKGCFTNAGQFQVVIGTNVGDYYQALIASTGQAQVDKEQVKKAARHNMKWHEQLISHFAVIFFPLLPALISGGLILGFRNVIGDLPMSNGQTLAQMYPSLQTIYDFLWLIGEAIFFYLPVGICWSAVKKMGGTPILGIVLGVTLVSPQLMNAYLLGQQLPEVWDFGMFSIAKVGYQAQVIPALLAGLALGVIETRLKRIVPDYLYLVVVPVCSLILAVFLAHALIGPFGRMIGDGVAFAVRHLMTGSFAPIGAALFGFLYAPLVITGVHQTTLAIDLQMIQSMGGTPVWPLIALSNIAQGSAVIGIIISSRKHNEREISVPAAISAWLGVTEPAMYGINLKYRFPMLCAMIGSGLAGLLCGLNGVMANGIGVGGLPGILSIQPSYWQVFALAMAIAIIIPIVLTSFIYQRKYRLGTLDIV
# Sequence of UniProt P30178 (P30178 whole entry): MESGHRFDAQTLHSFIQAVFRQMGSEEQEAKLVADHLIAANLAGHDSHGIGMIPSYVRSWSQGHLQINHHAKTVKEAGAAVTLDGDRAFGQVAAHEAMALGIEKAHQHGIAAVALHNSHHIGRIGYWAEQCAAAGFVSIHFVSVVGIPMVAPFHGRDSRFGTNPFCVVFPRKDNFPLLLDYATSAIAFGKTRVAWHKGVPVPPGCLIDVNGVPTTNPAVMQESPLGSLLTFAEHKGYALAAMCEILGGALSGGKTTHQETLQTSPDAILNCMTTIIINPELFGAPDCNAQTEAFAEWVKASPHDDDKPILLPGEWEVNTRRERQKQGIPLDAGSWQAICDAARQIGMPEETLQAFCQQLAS
row,Target,log2 fold change
1,"UniProt P27848 (peptide sequence: GHALEAVAK, peptide start residue: 192)",0.631
2,"UniProt P22525 (peptide sequence: AGVLALNIQR, peptide start residue: 356)",-0.343
3,"UniProt P30178 (peptide sequence: QMGSEEQEAK, peptide start residue: 22)",-1.15
4,"UniProt P55135 (peptide sequence: RLSDSPER, peptide start residue: 69)",-0.744
5,"UniProt P33030 (peptide sequence: TTPESEQALQR, peptide start residue: 157)",-0.316
6,"UniProt P36672 (peptide sequence: LRFVLNQPANARPK, peptide start residue: 33)",0.581
7,"UniProt P37759 (peptide sequence: EQITYVADRPGHDRR, peptide start residue: 289)",-0.709
8,"UniProt P17169 (peptide sequence: LKSNIEEVR, peptide start residue: 530)",-0.459
